Among the data in PubChem BioAssay (NCI) are growth inhibition values, retold here.

About 79,000 compounds went through this panel and 15% of them were active in at least one assay; those are over-represented in the sample as a whole. A number with no mark means an inactive call. Calls of active or inactive are those of the source. Rule as the data show it: active = growth inhibition above about 70%; inactive = the rest.

Test [1] can be described thus: NCI Yeast Anticancer Drug Screen. Data for the rad50 strain (AID 155).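 Also: 0% = growth of vehicle-only cultures of the same strain.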 The conditions noted are these: S. cerevisiae rad50 strain growth inhibition, hits give high values. The method, boiled down:
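DNA repair mutant yeast, compound exposure, growth read-out; inhibition is taken relative to vehicle.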

Test [2] is described as follows: NCI Yeast Anticancer Drug Screen. Data for the mec2-1 strain (AID 157). Conditions: S. cerevisiae mec2-1 strain, hits give high values. The essentials:
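mec2-1 yeast strain, carrying an alteration in DNA damage repair or cell cycle control, was exposed to compounds; growth inhibition was measured relative to vehicle-treated controls.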

The nature of test [3]: NCI Yeast Anticancer Drug Screen. Data for the sgs1 mgt1 strain (AID 161).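 Also: 0% = growth of cultures given vehicle only.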 The conditions noted are these: S. cerevisiae sgs1 mgt1 strain, hits give high values. The method, boiled down:
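Percent growth inhibition was derived by comparing compound-exposed mutant yeast with vehicle-exposed cultures. The strain carries alterations in DNA damage repair.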

Test [4] is described as follows: NCI Yeast Anticancer Drug Screen. Data for the bub3 strain (AID 167). The conditions noted are these: S. cerevisiae bub3 mutant strain, hits give high values. The method, boiled down: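 In this screen, a yeast mutant lacking normal mitotic checkpoint function is challenged with compound. Relative growth versus vehicle gives the inhibition value.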
A short description of test [5]: NCI Yeast Anticancer Drug Screen. Data for the mlh1 rad18 strain (AID 175). Conditions: S. cerevisiae mlh1 rad18 strain growth inhibition, hits give high values. The essentials: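 Growth inhibition of the yeast strain was measured after compound exposure and expressed relative to vehicle-treated controls. The strain carries defined defects in DNA damage repair.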
A short description of test [6]: NCI Yeast Anticancer Drug Screen. Data for the cln2 rad14 strain (AID 165).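 Also: 0% = growth equal to vehicle treated cultures.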 The conditions noted are these: S. cerevisiae cln2 rad14 strain, hits give high values. The method, boiled down:
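Yeast carrying cln2 and rad14 alterations (cell cycle control and DNA damage repair) were exposed to compounds. Growth inhibition was measured against vehicle-treated controls.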

Setting [7] is: at 5.0 µM (retest, dose inferred, filed as 0.5).
The mark [8] stands for this setting: at 50.0 µM (retest, dose inferred, filed as 5.0).

With `S=c1nc(N2CCCCC2)ss1`, the growth inhibition in test [1] (setting [7]) is 41%; in test [1] (setting [8]) it was 94% (active); in test [1] (at 50.0 µM), 95.2% (active); in test [2] (setting [7]), 1%; in test [2] (setting [8]), 75% (active); in test [2] (at 50.0 µM), 66%. Moreover, the growth inhibition in test [3] (setting [7]) is 18%; in test [3] (setting [8]) it was 93% (active); in test [3] (at 50.0 µM) it was 97.2% (active); in test [4] (setting [7]) it was 17%; in test [4] (setting [8]) it was 97% (active); in test [4] (at 50.0 µM), 46.5%. In addition, the results for the growth inhibition in test [5] (setting [7]), in test [5] (setting [8]) and in test [5] (at 50.0 µM) were 24%, 94% (active) and 97.2% (active), respectively.
For `COC1CCC(O)C(CO)O1` (configuration not stated), the growth inhibition is 100% (active) in test [1] (setting [7]); 99% (active) in test [1] (setting [8]); 99.5% (active) in test [1] (at 50.0 µM); 100% (active) in test [2] (setting [7]); 99% (active) in test [2] (setting [8]); 99.6% (active) in test [2] (at 50.0 µM). In addition, the growth inhibition in test [3] (setting [7]) is 100% (active); in test [3] (setting [8]), 99% (active); in test [3] (at 50.0 µM) it was 99.7% (active); in test [6] (setting [7]) it was 100% (active); in test [6] (setting [8]) it was 99% (active); in test [6] (at 50.0 µM), 99.6% (active). The growth inhibition was 99% (active) in test [4] (setting [7]); 99% (active) in test [4] (setting [8]); 99.5% (active) in test [4] (at 50.0 µM); 99% (active) in test [5] (setting [7]); 99% (active) in test [5] (setting [8]); 99.5% (active) in test [5] (at 50.0 µM).
Turning to `O=C1NC2(C=Cc3c(ccc4ccccc34)O2)Oc2ccccc21` (configuration not stated), the growth inhibition in test [1] (setting [7]) is -12%; in test [1] (setting [8]) it was -8%; in test [1] (at 50.0 µM), 44.5%; in test [2] (setting [7]) it was -16%; in test [2] (setting [8]) it was -7%; in test [2] (at 50.0 µM) it was 10%. For the same compound, the growth inhibition in test [6] (setting [7]) was 31%; in test [6] (setting [8]), 48%; in test [6] (at 50.0 µM) it was 24.4%; in test [4] (setting [7]), 4%; in test [4] (setting [8]) it was -8%; in test [4] (at 50.0 µM), 7.65%. For the same compound, the growth inhibition in test [5] (setting [7]) was -3%; in test [5] (setting [8]), 3%; in test [5] (at 50.0 µM), 62%.
For `C1=C(c2ccccc2)C(c2ccc(OCCN3CCCCC3)cc2)Oc2ccccc21` (configuration not stated), the growth inhibition in test [1] (setting [7]) was 39%; in test [1] (setting [8]), 99% (active); in test [1] (at 50.0 µM) it was 99.3% (active); in test [2] (setting [7]), 9%; in test [2] (setting [8]) it was 99% (active); in test [2] (at 50.0 µM) it was 99.5% (active). In addition, the growth inhibition is 25% in test [6] (setting [7]); 99% (active) in test [6] (setting [8]); 98.1% (active) in test [6] (at 50.0 µM); 35% in test [4] (setting [7]); 99% (active) in test [4] (setting [8]); 98.8% (active) in test [4] (at 50.0 µM). In addition, the growth inhibition in test [5] (setting [7]) was 16%; in test [5] (setting [8]) it was 99% (active); in test [5] (at 50.0 µM) it was 99.5% (active).
For `CN(C)CC(CN(C)C)C(=O)c1ccc(Oc2ccccc2)cc1`, the growth inhibition is 75% (active) in test [1] (setting [7]); 99% (active) in test [1] (setting [8]); 99.5% (active) in test [1] (at 50.0 µM); 75% (active) in test [2] (setting [7]); 99% (active) in test [2] (setting [8]); 99.7% (active) in test [2] (at 50.0 µM). The growth inhibition is 85% (active) in test [3] (setting [7]); 99% (active) in test [3] (setting [8]); 99.4% (active) in test [3] (at 50.0 µM); 69% in test [4] (setting [7]); 99% (active) in test [4] (setting [8]); 99.5% (active) in test [4] (at 50.0 µM). The growth inhibition in test [5] (setting [7]) was 90% (active); in test [5] (setting [8]), 99% (active); in test [5] (at 50.0 µM) it was 99.4% (active).
Consider `CN(C)CC/C(=N\Nc1ccc(Cl)cc1)c1ccccc1`, for which the growth inhibition in test [1] (setting [7]) is 98% (active); in test [1] (setting [8]), 99% (active); in test [1] (at 50.0 µM), 99.2% (active); in test [2] (setting [7]) it was 100% (active); in test [2] (setting [8]), 99% (active); in test [2] (at 50.0 µM), 98.8% (active). In addition, the growth inhibition in test [3] (setting [7]) was 100% (active); in test [3] (setting [8]), 99% (active); in test [3] (at 50.0 µM) it was 99% (active); in test [6] (setting [7]), 96% (active); in test [6] (setting [8]), 99% (active); in test [6] (at 50.0 µM), 95.9% (active). Also, the growth inhibition was 98% (active) in test [4] (setting [7]); 99% (active) in test [4] (setting [8]); 99.6% (active) in test [4] (at 50.0 µM); 99% (active) in test [5] (setting [7]); 99% (active) in test [5] (setting [8]); 98.7% (active) in test [5] (at 50.0 µM).
As for `COc1ccc(/C=c2\sc3nnc(CCC(=O)Nc4cccc(C(F)(F)F)c4)n3c2=O)cc1`, the growth inhibition in test [1] (setting [7]) was -2%; in test [1] (setting [8]) it was 28%; in test [1] (at 50.0 µM), 29.9%; in test [2] (setting [7]), 0%; in test [2] (setting [8]) it was 43%; in test [2] (at 50.0 µM), 53.4%. The growth inhibition was -2% in test [3] (setting [7]); 51% in test [3] (setting [8]); 44.9% in test [3] (at 50.0 µM); 1% in test [6] (setting [7]); 21% in test [6] (setting [8]); 22.1% in test [6] (at 50.0 µM). Besides, the growth inhibition in test [4] (setting [7]) was 0%; in test [4] (setting [8]) it was 38%; in test [4] (at 50.0 µM), 29.6%; in test [5] (setting [7]), -3%; in test [5] (setting [8]), 47%; in test [5] (at 50.0 µM) it was 76.8% (active).
With `O=C(/C=C/c1ccccc1)C1(c2ccccc2)CC1`, the growth inhibition in test [1] (setting [7]) is -125%; in test [1] (setting [8]), -56%; in test [1] (at 50.0 µM), 79.8% (active); in test [2] (setting [7]), -51%; in test [2] (setting [8]), -42%; in test [2] (at 50.0 µM), 60.9%. The growth inhibition was -55% in test [6] (setting [7]); -34% in test [6] (setting [8]); -21.4% in test [6] (at 50.0 µM); -58% in test [4] (setting [7]); 39% in test [4] (setting [8]); 44.5% in test [4] (at 50.0 µM). Moreover, the growth inhibition in test [5] (setting [7]) was -115%; in test [5] (setting [8]) it was -93%; in test [5] (at 50.0 µM), 66.5%.
As for `O=[N+]([O-])OC1CCCC(O[N+](=O)[O-])c2c1n([O-])c1ccccc1[n+]2=O` (configuration not stated), the growth inhibition in test [1] (setting [7]) is 53%; in test [1] (setting [8]), 91% (active); in test [1] (at 50.0 µM), 89.3% (active); in test [2] (setting [7]), 40%; in test [2] (setting [8]), 86% (active); in test [2] (at 50.0 µM) it was 21.2%. Moreover, the growth inhibition in test [3] (setting [7]) was 58%; in test [3] (setting [8]), 94% (active); in test [3] (at 50.0 µM), 82.5% (active); in test [6] (setting [7]) it was 39%; in test [6] (setting [8]), 84% (active); in test [6] (at 50.0 µM), 47.1%. Also, the growth inhibition is 19% in test [4] (setting [7]); 73% (active) in test [4] (setting [8]); 17.5% in test [4] (at 50.0 µM); 53% in test [5] (setting [7]); 94% (active) in test [5] (setting [8]); 84% (active) in test [5] (at 50.0 µM).
Take `CCc1ccc(-c2ccccc2)cc1`: the growth inhibition in test [1] (setting [7]) is 1%; in test [1] (setting [8]) it was 1%; in test [1] (at 50.0 µM) it was 9.45%; in test [3] (setting [7]), -1%; in test [3] (setting [8]), -2%; in test [3] (at 50.0 µM), -3.9%. Further, the growth inhibition in test [6] (setting [7]) is -7%; in test [6] (setting [8]), 6%; in test [6] (at 50.0 µM), 76.9% (active); in test [4] (setting [7]) it was 9%; in test [4] (setting [8]), 10%; in test [4] (at 50.0 µM) it was 9.05%. Further, the growth inhibition in test [5] (setting [7]) is 0%; in test [5] (setting [8]) it was 4%; in test [5] (at 50.0 µM), 8.75%.
